Screens as filed in PubChem BioAssay.
An excerpt weighted towards active compounds, which were near 11% of everything screened.
Pf growth 48h = P. falciparum growth inhibition at 48 hours (one generation). actives 5.9% (n = 310,000). P. falciparum luciferase growth in erythrocytes, 48 h. Potency, µM (top dose mostly 28.7 µM), for inactives: top-dose activity change, negative = inhibition, usual class: inhibitors. AID 504832; further: on the % scale 0 is the no-effect control and ±100 the full control effect
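Luciferase-expressing parasites in RBCs, 2% Hct / 0.1% parasitemia final; RPMI 1640 + 0.5% Albumax; 37 C, 5% CO2, one generation; luminescence read-out, lower signal = inhibition.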
Pf growth 96h = P. falciparum growth inhibition at 96 hours. Potency, µM (highest dose often 28.7 µM), inactives show top-dose activity change, negative = inhibition, hits mostly inhibitors. AID 504834. actives 6.9% (n = 320,000). P. falciparum luciferase reporter growth, 96 h; further: on the % scale 0 is the no-effect control and ±100 the full control effect
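Erythrocytes infected with luciferase-expressing P. falciparum were dispensed at 2% hematocrit and 0.05% parasitemia (final), then incubated with compounds 96 hours at 37 C in 5% CO2. Luminescence after detection reagent addition reported growth.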
VACV mCherry inh = vaccinia inhibition (mCherry reporter). Vaccinia virus mCherry reporter infection, fluorescence. Potency, µM (top dose mostly 36.5 µM), inactives show at the top dose activity change, negative = inhibition, hits mostly inhibitors. actives 0.63% (n = 310,000). AID 720579; calls by dose curve; tested in A549 cells; further: on the % scale 0 is the no-effect control and ±100 the full control effect; nearly all actives have a fitted effect of over 35% in size
NS1 inh = influenza NS1 inhibition | actives 0.4% (n = 270,000) | Potency, µM (series often up to 46.1 µM), without a hit: at the highest dose activity, positive = more growth | AID 2326; calls by dose curve; further: actives are rising curves; nearly all actives have a fitted effect of over 50% in size
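Compounds were scored for reversing the slow growth caused by influenza A NS1 in S. cerevisiae, measured by optical density at 600 nm. Assay medium contained 2% galactose at pH 6.0; NS1-free yeast of the same strain were the positive control.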
VACV Venus inh = vaccinia inhibition (Venus reporter); Potency, µM (series often up to 36.5 µM), without a hit: at the top dose activity change, negative = inhibition, actives largely listed as inhibitors; actives 0.46% (n = 330,000); Vaccinia virus Venus reporter expression, fluorescence; calls by dose curve; tested in A549 cells; further: on the % scale 0 is the no-effect control and ±100 the full control effect; nearly all actives have a fitted effect of over 30% in size
HCV inhibitor = inhibitors of hepatitis C virus infection; Huh7.5.1 HCVcc-Cre infection, luciferase reporter, 44 h; Potency, µM (top dose mostly 41.8 µM), without a hit: at the top dose activity change, negative = inhibition, hits mostly inhibitors; actives 3.4% (n = 340,000); AID 651820; further: on the % scale 0 is the no-effect control and ±100 the full control effect
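Seed cells (1,000/well) for 4 h; treat with compound and infect with HCVcc-Cre, moi about 0.5. Incubate 44 h, then detect luciferase activity.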
The depositor's hits bear a star; i = inactive; u = inconclusive; x = no result shown; [ ] = dose if it differs, or a comment. Unless noted, the call rests on the fitted dose curve; in most records, active means well fitted inhibition curve with a large enough effect; inconclusive means small, poorly fitted or top-dose-only effect, or another doubt; inactive means no such curve, though single readings can be large or run the other way. Potency means the concentration at half of the fitted maximal effect.

SMILES	Pf growth 48h	Pf growth 96h	VACV mCherry inh	NS1 inh	VACV Venus inh	HCV inhibitor
O=C(CN(Cc1ccco1)Cc1ccco1)Nc1cc(S(=O)(=O)N2CCCCC2)ccc1Cl	13µM*	u	x	x	x	10µM*
CCN(CC)S(=O)(=O)c1ccc(N/N=C/c2ccccc2OCC(=O)O)c([N+](=O)[O-])c1	10µM*	1.7µM*	u	x	-20%	-2%
CC(OC(=O)CNC(=O)c1ccccc1)C(=O)Nc1ccc(S(=O)(=O)N2CCOCC2)cc1 (stereo not drawn)	6%	0%	-16%	x	-9%	32%
CCCCn1c2c(c(=N)c3c1CCC3)CCC2	0.15µM*	0.033µM*	x	-5%	u	u
CCOC(=O)c1cnc2ccc(OCC)cc2c1N1CCN(C)CC1	8.3µM*	0%	x	-6%	-16%	u
CCNC(=S)NNC(=O)c1cccn(Cc2ccc(Cl)cc2)c1=O	-15%	0%	-23%	4%	-11%	-11%
CCCC1=[N+](CC(=O)c2ccccc2)CCn2c(C)ccc21	u	10%	x	19%	x	u
CC(C)NC(=O)c1ccc(COCC(F)(F)C(F)F)cc1	x	13µM*	x	0%	x	22%
CC(C)(C)c1ccccc1NC(=O)CN1C(=O)NC2(CCCCCC2)C1=O	-10%	-17%	-4%	x	-15%	-5%
O=C(COC(=O)c1ccc(O)cc1O)NC1CCCCCC1	34%	u	x	x	x	13µM*
O=C(CSc1cccc2cccnc12)Nc1ccc(S(=O)(=O)N2CCOCC2)cc1	12µM*	-9%	u	u	-14%	-28%
CCN(CC)c1ccc(/C=C(\C#N)c2nc(-c3cccs3)c(NC(C)=O)s2)cc1	13µM*	7.4µM*	x	u	x	13µM*
COC(=O)c1sc(Nc2ccccc2)nc1C	154%	-21%	u	-87%	-34%	-17%
Cc1cccc(-c2nc(CS(=O)CC(=O)NCCc3ccccc3)c(C)o2)c1 (stereo not drawn)	12%	5.2µM*	i	4%	-5%	-27%
COc1ccc(NC(=O)CN(c2ccc(Cl)cc2)S(C)(=O)=O)cc1OC	2%	-34%	x	-1%	x	-2%
O=C(c1ccco1)N1CCN(c2cc(C(F)(F)F)nc3ncnn23)CC1	5%	13µM*	x	-4%	x	10%
C/C(=N\NC(=O)Nc1ccccc1)c1ccc2ccccc2c1	-10%	-7%	-24%	19%	-14%	22%
COc1ccc(Nc2ncc(C(=O)N3CCN(Cc4ccccc4)CC3)c3ccccc23)cc1	u	u	x	-69%	x	10µM*
CN(C)C(=O)CCc1ccc2c3c([nH]c2c1)[C@]1(CCC2CCCC2)[C@@H](C(=O)N2CCOCC2)C[C@H](CC(=O)NCCN2CCOCC2)C(=O)N1CC3	x	x	-11%	x	-8%	0.32µM*
CCOC(=O)Cc1csc(NC(=O)c2c(O)c3ccccc3n(CCC(C)C)c2=O)n1	u	-18%	i	1%	-12%	10µM*
Cc1ccc(C)c(Nc2c([N+](=O)[O-])cc(C(=O)N3CC(=O)Nc4ccccc43)cc2[N+](=O)[O-])c1	u	13µM*	-6%	u	-24%	u
NC(=O)c1c(NC(=O)CN2CCN(S(=O)(=O)c3ccccc3)CC2)sc2c1CCC2	u	6%	u	x	-24%	10µM*
CC(Cc1ccccc1Sc1ccccc1O)N(C)C (stereo not drawn)	x	3.7µM*	x	-7%	-20%	-15%
CCN1CCN(C(=O)c2cn(CCOC)c(=O)c3c2c2ccccc2n3C)CC1	3%	u	x	5%	x	20%
Fc1ccc(F)c(CNc2ncnc3cc(Cl)ccc23)c1	u	u	i	-3%	-12%	u
CCc1ccc2ncc(S(=O)(=O)c3ccc(Cl)cc3)c(N3CCN(CC)CC3)c2c1	x	x	-5%[7.34 µM]	x	-11%[7.34 µM]	x
NC(=S)N=Nc1c(O)n(C2OC(=O)c3ccccc32)c2ccccc12 (stereo not drawn)	39%	19%	-8%	22%	u	0%
O=C(Cn1cccn1)N1CCCC(N2CCN(c3ccccc3F)CC2)C1 (stereo not drawn)	27%	3.7µM*	i	4%	-1%	18%
